# A selection: hits, their analogues and other compounds. The true share with any hit is near 3.5%.
# MITF inh: MITF inhibitors, primary screen, biochemical, AlphaScreen, human; Microphthalmia-associated transcription factor (Homo sapiens), O75030; AlphaScreen MITF homodimerization, bead proximity signal; 650,000 compounds, 0.91% hits; inhibition, % at 2.6 µM; in the data active means inhibition above about 50%;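 further: 0% = vehicle wells with protein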
# TEAD-YAP inh: TEAD-YAP interaction inhibition, primary screen, TEAD-YAP interaction inhibitor project, luminescence, HEK-TIYL cells; AID 1259422, 2018; inhibition, % at 9.12 µM; 640,000 compounds, 1.4% hits; TEAD-Gal4/YAP UAS-luciferase luminescence; in the data active means inhibition above about 32%;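 further: 0% = median of test compound wells and 100% = reference inhibitor wells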
# FBW7 activator: FBW7 E3 ligase activators, primary screen, biochemical, AlphaScreen, human. F-box/WD repeat-containing protein 7 (Homo sapiens), Q969H0. AlphaScreen FBW7–phospho-cyclin E peptide binding, activator screen. normalized activity (activation), % at 26.1 µM. 650,000 compounds, 0.13% hits. AID 1259310, 2017; in the data active means normalized activity above about 1.9%;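 further: purified mutant Fbw7 with reduced substrate affinity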
# GPR151 activ: activators of human GPR151, primary screen, cell-based, PathHunter beta-arrestin, luminescence; PathHunter beta-arrestin GPR151 cells; activation, % at 11.2 µM; 650,000 compounds, 1% hits; in the data active means activation above about 4.9%;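 further: 0% = median of compound wells and 100% = cells with positive control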
# Target sequence (Q8TDV0 whole entry, looked up): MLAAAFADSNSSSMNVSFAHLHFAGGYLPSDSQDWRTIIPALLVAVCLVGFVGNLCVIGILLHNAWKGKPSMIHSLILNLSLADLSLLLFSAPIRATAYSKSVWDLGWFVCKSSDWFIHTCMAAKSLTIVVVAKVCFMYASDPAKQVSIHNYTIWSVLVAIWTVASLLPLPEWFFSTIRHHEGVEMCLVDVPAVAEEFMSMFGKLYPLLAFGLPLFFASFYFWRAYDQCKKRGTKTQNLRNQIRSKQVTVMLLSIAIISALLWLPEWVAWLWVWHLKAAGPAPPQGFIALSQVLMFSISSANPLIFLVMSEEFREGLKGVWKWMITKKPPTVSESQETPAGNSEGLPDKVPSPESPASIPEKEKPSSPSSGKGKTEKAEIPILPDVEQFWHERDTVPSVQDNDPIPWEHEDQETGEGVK
# GPR151 conf act: GPR151 activators, triplicate retest, confirmation, cell-based, PathHunter beta-arrestin, luminescence; shares compounds with GPR151 activ; GPR151 PathHunter beta-arrestin cells, 90 min; % of EA-reagent control over plate median; 6,700 tested, under 10 active; activation, % at 11.2 µM; AID 1508609, 2020;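 active means mean percent activation across replicates above the confirmation screen cutoff of 4.91%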
# GPR119 ag: GPR119 activators in beta-arrestin cells, counter-screen for GPR151 activator project, cell-based, PathHunter beta-arrestin, luminescence, triplicate | shares compounds with GPR151 activ | 90 min; 0 = compound-well median, 100 = enzyme-acceptor control | activation, % at 11.2 µM | 6,700 compounds, 0.3% hits | AID 1508611, 2020;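 active means mean percent activation in the counterscreen above 29.09%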;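 further: counterscreen on off-target GPR119 to flag nonselective hits from the GPR151 activator screen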
# The depositor's hits bear a star; . = not tested or not shown; ! = not confirmed by another sample.
SMILES,MITF inh,TEAD-YAP inh,FBW7 activator,GPR151 activ,GPR151 conf act,GPR119 ag
CC12C=CC(=O)C=C1CCC1C2CCC2(C)C(=O)CCC12 (configuration not stated),7,-16,0,5.1*,0,-6
COc1ccc(C(CN(C)C)C2(O)CCCCC2)cc1 (configuration not stated),4,4,0,8.7*!,0,5
CCCn1ncc(C(=O)NC2(c3ccc(F)cc3)CCCC2)c1C,-14,6,0,3,.,.
O=[N+]([O-])C1CCCc2nonc21 (configuration not stated),12,8,0,1,.,.
COc1ccccc1CCNCc1cc(OC)c(OC)cc1OC,28,2,0,-2,.,.
O=c1[nH]c2ccc(Br)cc2c(=O)n1-c1ccc(Cl)cc1,6,3,0,1,.,.
COc1cc(Br)c([N+](=O)[O-])cc1[N+](=O)[O-],37,43*,0,0,.,.
Clc1cccc(N2CCN(Cc3ccccc3)CC2)c1,2,13,0,1,.,.
CCn1c(/C=C/C=C2\N(C)c3ccccc3C2(C)C)[n+](Cc2ccccc2)c2ccccc21,-5,92*,0,8.7*,3,27
CN1CCc2nc3sc(C(N)=O)c(N)c3cc2C1,3,-15,0,0,.,.
C=CCOc1ccccc1/C=C/[N+](=O)[O-],-5,-1,0,7.3*,0,6
CCC(COC(=O)NC)NC(=O)Oc1ccccc1 (configuration not stated),-1,-1,0,5.8*,0,1
CCN(CC)C(=O)c1ccc(NC(C)=O)cc1,-32,4,0,-1,.,.
COc1ccc(CC2C(=O)N(C)C(=O)N(C)C2=O)cc1,1,3,0,0,.,.
CC1=C(C(=O)OC(C)C)C2(C(=O)Nc3ccc(Br)cc32)C(C#N)=C(N)O1 (configuration not stated),19,5,0,14*,0,-6
CN1CCN(c2ccc(C=O)cc2[N+](=O)[O-])CC1,6,7,0,1,.,.
O=[N+]([O-])/C=C/c1ccccc1OCc1ccc(F)cc1,13,-8,1,-1,.,.
COc1ccccc1N1CCN(Cc2ccc([N+](=O)[O-])cc2)CC1,37,8,0,5.5*,-1,8
Cc1ccc(C=C2C(=O)NC(=S)NC2=O)o1,67*,10,0,0,.,.
COc1ccc2cc(-c3nc4ccccc4[nH]3)c(=N)oc2c1,-15,65*,0,-9,.,.
C[C@H](N)[C@H](O)c1ccccc1,-11,-2,0,-3,.,.
CCOc1ccc(NC(=O)CN2C(=O)C(C)N=C(c3ccccc3)c3ccccc32)cc1 (configuration not stated),-1,8,0,1,.,.
O=C1/C(=C/c2cccnc2)N2CCC1CC2,2,-7,0,0,.,.
O=c1c2ccccc2nc(/C=C/c2cccc([N+](=O)[O-])c2)n1-c1ccccc1Cl,7,-5,0,0,.,.
CCOc1ccc(-n2c(/C=C/c3ccc(OC)cc3)nc3ccccc3c2=O)cc1,-8,12,0,0,.,.
SMILES,MITF inh,TEAD-YAP inh,FBW7 activator,GPR151 activ,GPR151 conf act,GPR119 ag
Cc1ccc2c(c1)CNc1ccccc1O2,6,-5,0,5.2*,0,-9
CN1CCN(c2ccc(/C=C(\C#N)C(N)=O)cc2[N+](=O)[O-])CC1,16,0,0,17*,1,5
CN1C2CCC1CC(OC(=O)C(c1ccccc1)c1ccccc1)C2 (configuration not stated),22,-6,1,5.1*,1,1
CCCN(CCC)[C@@H]1CCc2c(F)ccc(O)c2C1,11,6,0,8.5*!,-1,-7
CN1CCN(Cc2ccc(Cl)cc2)CC1,39,-1,0,-1,.,.
O=C(C1CN(CCc2c[nH]c3ccccc23)CCN1)N1CCOCC1 (configuration not stated),7,-2,0,5.1*,-1,-15

# Bioassay records: PubChem BioAssay, The Scripps Research Institute Molecular Screening Center
